# From the supplement of paper PMC8728848
# This is one part of a sample in which the strongest signals are shown more often than they occur.
# Experiments:
# Experiment in all cases: glycan array binding signal (z-score within array); higher = stronger binding
# Conditions in all cases: glycan notation: IUPAC condensed, linker removed
# [1] = target: Fuc(a1-2)Gal(b1-3)GlcNAc(b1-2)Man(a1-3)[Fuc(a1-2)Gal(b1-3)GlcNAc(b1-2)Man(a1-6)]Man(b1-4)GlcNAc(b1-4)GlcNAc
# Summary of the method: (§1)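 Glycan array data came from 3228 arrays in the Consortium for Functional Glycomics database, and only arrays with an available protein sequence were kept. Glycan names were put into IUPAC-condensed notation, and columns mapping to the same glycan were averaged. The binding signal is a within-array Z-score, averaged across arrays of one protein sequence run at different concentrations or buffers and across linkers. A negative Z-score can be read as non-binding.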
# [2] = target: Fuc(a1-2)Gal(b1-3)[Fuc(a1-4)]GlcNAc(b1-2)Man(a1-3)[Fuc(a1-2)Gal(b1-3)[Fuc(a1-4)]GlcNAc(b1-2)Man(a1-6)]Man(b1-4)GlcNAc(b1-4)[Fuc(a1-6)]GlcNAc(b1-4)[Fuc(a1-6)]GlcNAc
# Summary of the method: as §1
# [3] = target: Fuc(a1-2)Gal(b1-4)GlcNAc(b1-2)Man(a1-3)[Fuc(a1-2)Gal(b1-4)GlcNAc(b1-2)Man(a1-6)]Man(b1-4)GlcNAc(b1-4)[Fuc(a1-6)]GlcNAc
# Summary of the method: as §1
# [4] = target: Fuc(a1-2)Gal(b1-4)[Fuc(a1-3)]GlcNAc(b1-2)Man(a1-3)[Fuc(a1-2)Gal(b1-4)[Fuc(a1-3)]GlcNAc(b1-2)Man(a1-6)]Man(b1-4)GlcNAc(b1-4)[Fuc(a1-6)]GlcNAc
# Summary of the method: as §1
# [5] = target: Fuc(a1-2)[Gal(a1-3)]Gal(b1-4)[Fuc(a1-3)]GlcNAc
# Summary of the method: as §1
# [6] = target: Fuc(a1-2)[GalNAc(a1-3)]Gal(b1-4)[Fuc(a1-3)]GlcNAc(b1-3)GalNAc
# Summary of the method: as §1
# [7] = target: Fuc(a1-2)[GalNAc(a1-4)]Gal(b1-4)GlcNAc
# Summary of the method: as §1
# [8] = target: Fuc(a1-3)[Gal(b1-4)]GlcNAc6S
# Summary of the method: as §1
# Fuc(b1-3)GlcNAc = target: Fuc(b1-3)GlcNAc
# Summary of the method: as §1
# [9] = target: Gal(a1-3)Gal(b1-3)GlcNAc(b1-2)Man
# Summary of the method: as §1
# [10] = target: Gal(a1-3)Gal(b1-4)[Fuc(a1-3)]GlcNAc
# Summary of the method: as §1
# Gal(a1-3)GalNAc = target: Gal(a1-3)GalNAc
# Summary of the method: as §1
# [11] = target: Gal(a1-3)[Gal(a1-4)]Gal(b1-4)GlcNAc
# Summary of the method: as §1
# Gal(a1-4)Gal(b1-4)Glc = target: Gal(a1-4)Gal(b1-4)Glc
# Summary of the method: as §1
# [12] = target: Gal(b1-3)GalNAc(a1-3)[Fuc(a1-2)]Gal(b1-4)GlcNAc
# Summary of the method: as §1
# [13] = target: Gal(b1-3)GlcNAc(b1-3)GalNAc
# Summary of the method: as §1
# Gal(b1-3)GlcNAc6S = target: Gal(b1-3)GlcNAc6S
# Summary of the method: as §1
# [14] = target: Gal(b1-3)[Fuc(a1-4)]GlcNAc(b1-2)Man
# Summary of the method: as §1
# [15] = target: Gal(b1-3)[Fuc(a1-4)]GlcNAc(b1-2)Man(a1-3)[Gal(b1-3)[Fuc(a1-4)]GlcNAc(b1-2)Man(a1-6)]Man(b1-4)GlcNAc(b1-4)[Fuc(a1-6)]GlcNAc
# Summary of the method: as §1
# [16] = target: Gal(b1-3)[Fuc(a1-4)]GlcNAc(b1-6)GalNAc
# Summary of the method: as §1
# [17] = target: Gal(b1-4)GlcNAc(b1-3)Gal(b1-4)GlcNAc(b1-2)Man(a1-3)[Gal(b1-4)GlcNAc(b1-3)Gal(b1-4)GlcNAc(b1-2)Man(a1-6)]Man(b1-4)GlcNAc(b1-4)GlcNAc
# Summary of the method: as §1
# [18] = target: Gal(b1-4)GlcNAc(b1-3)Gal(b1-4)GlcNAc(b1-2)[Gal(b1-4)GlcNAc(b1-3)Gal(b1-4)GlcNAc(b1-6)]Man(a1-6)[Gal(b1-4)GlcNAc(b1-3)Gal(b1-4)GlcNAc(b1-2)Man(a1-3)]Man(b1-4)GlcNAc(b1-4)[Fuc(a1-6)]GlcNAc
# Summary of the method: as §1
# [19] = target: Gal(b1-4)GlcNAc(b1-3)Gal(b1-4)GlcNAc(b1-3)Gal(b1-4)GlcNAc(b1-2)Man(a1-3)[Gal(b1-4)GlcNAc(b1-3)Gal(b1-4)GlcNAc(b1-3)Gal(b1-4)GlcNAc(b1-2)Man(a1-6)]Man(b1-4)GlcNAc(b1-4)GlcNAc
# Summary of the method: as §1
# [20] = target: GalNAc(a1-3)GalNAc(b1-3)Gal(a1-4)Gal(b1-4)Glc
# Summary of the method: as §1
# GalNAc(b1-4)GlcNAc = target: GalNAc(b1-4)GlcNAc
# Summary of the method: as §1
# [21] = target: GalNAc(b1-4)GlcNAc(b1-3)GalNAc(b1-4)GlcNAc
# Summary of the method: as §1
# [22] = target: GlcNAc(a1-4)Gal(b1-4)GlcNAc(b1-3)Gal(b1-4)GlcNAc
# Summary of the method: as §1
# [23] = target: GlcNAc(b1-3)Gal(b1-4)GlcNAc(b1-2)[GlcNAc(b1-3)Gal(b1-4)GlcNAc(b1-6)]Man(a1-6)[GlcNAc(b1-3)Gal(b1-4)GlcNAc(b1-2)Man(a1-3)]Man(b1-4)GlcNAc(b1-4)GlcNAc
# Summary of the method: as §1
# [24] = target: GlcNAc(b1-3)Gal(b1-4)GlcNAc(b1-3)Gal(b1-4)GlcNAc(b1-2)Man(a1-3)[GlcNAc(b1-3)Gal(b1-4)GlcNAc(b1-3)Gal(b1-4)GlcNAc(b1-2)Man(a1-6)]Man(b1-4)GlcNAc(b1-4)GlcNAc
# Summary of the method: as §1
# [25] = target: GlcNAc(b1-3)Gal(b1-4)GlcNAc(b1-3)GalNAc
# Summary of the method: as §1
# GlcNAc(b1-3)GalNAc = target: GlcNAc(b1-3)GalNAc
# Summary of the method: as §1
# [26] = target: Neu5Ac(a2-3)Gal(b1-3)GalNAc6S
# Summary of the method: as §1
# [27] = target: Neu5Ac(a2-3)Gal(b1-4)GlcNAc(b1-2)[Neu5Ac(a2-3)Gal(b1-4)GlcNAc(b1-4)]Man(a1-3)[GlcNAc(b1-4)][Neu5Ac(a2-3)Gal(b1-4)GlcNAc(b1-2)[Neu5Ac(a2-3)Gal(b1-4)GlcNAc(b1-6)]Man(a1-6)]Man(b1-4)GlcNAc(b1-4)GlcNAc
# Summary of the method: as §1
# [28] = target: Neu5Ac(a2-3)Gal(b1-4)[Fuc(a1-3)]GlcNAc(b1-2)Man
# Summary of the method: as §1
# [29] = target: Neu5Ac(a2-3)Gal(b1-4)[Fuc(a1-3)]GlcNAc(b1-3)Gal(b1-4)GlcNAc
# Summary of the method: as §1
# Neu5Ac(a2-6)Gal = target: Neu5Ac(a2-6)Gal
# Summary of the method: as §1
# [30] = target: Neu5Ac(a2-6)Gal(b1-4)GlcNAc(b1-2)Man
# Summary of the method: as §1
# [31] = target: Neu5Ac(a2-6)Gal(b1-4)GlcNAc(b1-2)Man(a1-3)[GlcNAc(b1-4)][Neu5Ac(a2-6)Gal(b1-4)GlcNAc(b1-2)Man(a1-6)]Man(b1-4)GlcNAc(b1-4)GlcNAc
# Summary of the method: as §1
# [32] = target: Neu5Ac(a2-6)Gal(b1-4)GlcNAc(b1-2)[Neu5Ac(a2-6)Gal(b1-4)GlcNAc(b1-4)]Man(a1-3)[GlcNAc(b1-4)][Neu5Ac(a2-6)Gal(b1-4)GlcNAc(b1-4)Man(a1-6)]Man(b1-4)GlcNAc(b1-4)GlcNAc
# Summary of the method: as §1
# [33] = target: Neu5Ac(a2-6)Gal(b1-4)GlcNAc(b1-3)Gal(b1-4)GlcNAc(b1-3)Gal(b1-4)GlcNAc(b1-2)Man(a1-3)[Neu5Ac(a2-6)Gal(b1-4)GlcNAc(b1-3)Gal(b1-4)GlcNAc(b1-3)Gal(b1-4)GlcNAc(b1-2)Man(a1-6)]GalNAc
# Summary of the method: as §1
# [34] = target: Neu5Ac(a2-8)Neu5Ac(a2-8)Neu5Ac(a2-3)Gal(b1-4)Glc
# Summary of the method: as §1
# [35] = target: Neu5Gc(b2-6)Gal(b1-4)GlcNAc
# Summary of the method: as §1
binder,measurement,setting,value
"YASPKCFRYPNGVLACT [Odorranalectin (Odorrana grahami), B3TFE9_RANGR]",glycan array binding signal (z-score),[1],0.133
same,glycan array binding signal (z-score),[2],1.89
same,glycan array binding signal (z-score),[3],-0.142
same,glycan array binding signal (z-score),[4],3.75
same,glycan array binding signal (z-score),[5],0.56
same,glycan array binding signal (z-score),[6],2.29
same,glycan array binding signal (z-score),[7],-0.278
same,glycan array binding signal (z-score),[8],-0.198
same,glycan array binding signal (z-score),Fuc(b1-3)GlcNAc,-0.094
same,glycan array binding signal (z-score),[9],-0.387
same,glycan array binding signal (z-score),[10],-0.625
same,glycan array binding signal (z-score),Gal(a1-3)GalNAc,0.618
same,glycan array binding signal (z-score),[11],1.47
same,glycan array binding signal (z-score),Gal(a1-4)Gal(b1-4)Glc,0.575
same,glycan array binding signal (z-score),[12],-0.258
same,glycan array binding signal (z-score),[13],-0.188
same,glycan array binding signal (z-score),Gal(b1-3)GlcNAc6S,-0.064
same,glycan array binding signal (z-score),[14],3.92
same,glycan array binding signal (z-score),[15],-0.246
same,glycan array binding signal (z-score),[16],-0.061
same,glycan array binding signal (z-score),[17],7.59
same,glycan array binding signal (z-score),[18],0.555
same,glycan array binding signal (z-score),[19],2.11
same,glycan array binding signal (z-score),[20],-0.385
same,glycan array binding signal (z-score),GalNAc(b1-4)GlcNAc,4.83
same,glycan array binding signal (z-score),[21],0.347
same,glycan array binding signal (z-score),[22],-0.376
same,glycan array binding signal (z-score),[23],8.95
same,glycan array binding signal (z-score),[24],3.67
same,glycan array binding signal (z-score),[25],0.083
same,glycan array binding signal (z-score),GlcNAc(b1-3)GalNAc,-0.315
same,glycan array binding signal (z-score),[26],0.438
same,glycan array binding signal (z-score),[27],-0.481
same,glycan array binding signal (z-score),[28],-0.405
same,glycan array binding signal (z-score),[29],-0.026
same,glycan array binding signal (z-score),Neu5Ac(a2-6)Gal,-0.415
same,glycan array binding signal (z-score),[30],-0.092
same,glycan array binding signal (z-score),[31],-0.309
same,glycan array binding signal (z-score),[32],-0.055
same,glycan array binding signal (z-score),[33],7.51
same,glycan array binding signal (z-score),[34],-0.429
same,glycan array binding signal (z-score),[35],-0.155
